A short description of this experiment: Confirmatory qHTS for Identification of Small Molecule Activators of Huntingtin-Antisense Promoter Activity. As to conditions: HEK293 HTT-AS promoter firefly luciferase reporter, 24 h; series mostly up to 57.5 µM. The gist of the method: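 2,500 luciferase reporter HEK293 cells/well; 24 h culture; cpds up to 57.5 uM final, PTC124 50 uM ctrl; 24 h, 37C; Dual-Glo FLuc reagent, 10 min RT; lum. Norm.: vehicle 0%, zero RLU -100%.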
In general terms: qHTS replaces the single test concentration by a dilution series.

Our source for the Potency values is PubChem BioAssay AID1508622 (National Center for Advancing Translational Sciences (NCATS), 2021).

Calls of active or inactive are those of the source. Where a call stands in place of a potency, no number is given. Calls follow the shape of the dose curve; as a rule, active = well fitted activation curve with a large enough effect; inconclusive = small, poorly fitted or top-dose-only effect; inactive = no such curve, though single readings can be large or run the other way.
Potency is read from the fitted curve at half-maximal effect.

On to `Cc1oc(-c2ccc(C(=O)NCCCOC(C)C)cc2)nc1CS(=O)(=O)c1ccccc1`, for which the Potency entry was “inactive”.

`CCc1ccc(OC(C)C(=O)N2CCC(c3nc4ccccc4s3)CC2)cc1` (stereo not drawn): the Potency entry is “inactive”.

Take `O=C(Nc1ccc(F)cc1F)N1CCN(c2ccc(Cl)c(Cl)c2)CC1`: the Potency entry is “inactive”.

Regarding `OCCCn1c(-c2ccc(F)cc2)csc1=Nc1ccc(F)cc1`, the Potency entry is “inactive”.

For `Cc1cccc(-c2nc3scc(CCNS(=O)(=O)c4ccc(Oc5ccccc5)cc4)n3n2)c1`, the Potency result is “inactive”.

With `CN(C)C(=O)COC(=O)Cc1ccc(OC(=O)c2ccc(N=C(N)N)cc2)cc1`, the Potency entry is “inactive”.

Consider `Cc1cccc(C)c1NC(=O)c1ccc2nc(CCc3ccccc3)oc2c1`, for which the Potency result is “inactive”.

For `COc1cc(NC(=O)NC(C)c2c(-n3cccc3)sc3c2CCCC3)cc(OC)c1OC` (stereo not drawn), the Potency result is “inactive”.

As for `COc1ccc(C(C)n2c(C)c3c(C)nnc(C)c3c2C)cc1` (stereo not drawn), the Potency result is “inactive”.

`Cc1ccccc1-c1nc(CS(=O)CC(=O)N2CCN(c3cc(Cl)ccc3C)CC2)c(C)o1` (stereo not drawn): the Potency entry is “inactive”.

For `CCOc1ccc(CCNC(=O)c2ccc(CS(=O)(=O)Cc3ccccc3Cl)o2)cc1OCC`, the Potency entry was “inactive”.

As for `O=C(Cn1c(=O)oc2cc(S(=O)(=O)N3CCCCC3)ccc21)NCc1ccc(Cl)cc1`, the Potency result was “inactive”.

`CCOc1ccc(S(=O)(=O)N(C(C)=O)c2ccc3oc(C)c(C(=O)OC)c3c2)cc1`: the Potency entry is “inactive”.

As for `CCOc1ccc(NC(=O)c2c(Nc3ccccc3C)sc(C(=O)c3ccccc3)c2N)cc1`, the Potency result is “inactive”.

For the compound `CN(C)c1ccc(C(=O)Nc2sc(Nc3ccccc3)nc2C(N)=O)cc1`, the Potency result is “inactive”.

With `Cc1ccc(NC(=O)c2cc(S(=O)(=O)N3CCc4ccccc43)ccc2F)cc1Cl`, the Potency entry is “inactive”.

For `COc1ccc(C(=O)CN2CCN(S(=O)(=O)c3ccc(C(C)C)cc3)CC2)cc1`, the Potency result was “inactive”.

Regarding `CC1CCCCN1C(=O)CSc1nc2ccccc2nc1Cc1ccc(Cl)cc1` (stereo not drawn), the Potency result was “inactive”.

Consider `COc1ccc(N2CCN(C(CNC(=O)c3ccc(C)cc3)c3ccc4c(c3)OCO4)CC2)cc1` (stereo not drawn), for which the Potency entry is “inactive”.

Consider `Cc1cccc(N2CCN(C(=O)c3ccc4c(c3)CCN4S(=O)(=O)c3ccccc3)CC2)c1C`, for which the Potency result is “inactive”.

`CCN(CC)CCOc1ccc(C(=C(Cl)c2ccccc2)c2ccccc2)cc1`: the Potency result was “inactive”.

On to `CCCCC(CC)CNC(=O)Cc1ccc(-n2c(=O)[nH]c3ccccc3c2=O)cc1` (stereo not drawn), for which the Potency entry is “inactive”.

Regarding `Cc1oc(-c2ccc(C(=O)Nc3cccc(C(F)(F)F)c3)cc2)nc1CSc1ccccc1`, the Potency result is “inactive”.

Regarding `Cc1ccc(C(=O)Nc2ccc(F)cc2)cc1S(=O)(=O)N1CCCCCC1`, the Potency entry is “inactive”.

In the case of `CCOC(=O)c1ccc(Nc2nc3nonc3nc2Nc2cccc(C)c2C)cc1`, the Potency entry is “inactive”.

As to `CCc1cccc(NS(=O)(=O)c2ccc3c(c2)CC(C)N3C(=O)C2CC2)c1` (stereo not drawn), the Potency result was “inactive”.

As for `COc1ccc(C2=C(C)C(=O)N(Cc3ccc(C(=O)Nc4cccc(F)c4)cc3)S2(=O)=O)cc1`, the Potency result was “inactive”.

For `CCCCN1CC(c2nc3ccccc3n2CCCCOc2ccc(C)c(C)c2)CC1=O` (stereo not drawn), the Potency result is “inactive”.

On to `CCN1C(=O)c2ccccc2Sc2ccc(NC(=O)c3ccc(C)c(F)c3)cc21`, for which the Potency result is “inactive”.

Regarding `Cc1cc(C)c(Cn2c3ccccc3c3cnn(CC(=O)N4CCCCC4)c(=O)c32)c(C)c1`, the Potency result is “inactive”.

As to `COc1ccccc1C(=O)Nc1nc2n(n1)C(c1ccc(F)cc1)C=C(c1ccc(Cl)cc1)N2` (stereo not drawn), the Potency result is “inactive”.

For the compound `Cc1nc2cccnc2n1-c1cccc(C(=O)NCc2ccc(OC(C)C)cc2)c1`, the Potency result was “inactive”.

Consider `CCC(=O)N1CCCc2cc(S(=O)(=O)N3CCC(C(=O)Nc4ccc(F)c(F)c4)CC3)ccc21`, for which the Potency entry was “inactive”.

On to `O=C(c1cccs1)N(Cc1cccnc1)c1nc2c(F)cc(F)cc2s1`, for which the Potency result is “inactive”.

Turning to `CCc1ccc(NC(=O)c2ccc(F)c(S(=O)(=O)N3CCN(c4cc(C)ccc4C)CC3)c2)cc1`, the Potency entry was “inactive”.

`COc1ccccc1C(=O)Nc1nnc(SCc2cc(=O)c3ccccc3[nH]2)s1`: the Potency result is “inactive”.

Consider `COc1ccc(-c2noc(N3CCN(c4cccc(C)c4C)CC3)n2)cc1OC`, for which the Potency entry is “inactive”.

In the case of `CC(C)Oc1ccc(C(=O)N(Cc2ccco2)c2ccccn2)cc1`, the Potency was 2690 nM (active).

As to `Cn1c(=O)n(C)c2cc(NS(=O)(=O)c3ccccc3)c(NCc3ccccc3)cc21`, the Potency result is “inactive”.

As to `Cc1csc2nc(COC(=O)c3ccccc3NC(=O)c3ccccc3Cl)cc(=O)n12`, the Potency result was “inactive”.

As to `CCN1c2ccccc2-c2nc(SCC(=O)Nc3cc(F)ccc3F)ncc2S1(=O)=O`, the Potency result is “inactive”.

As for `Cc1ccc(SCc2nc(-c3ccc(C(=O)NCc4ccccc4Cl)cc3)oc2C)cc1`, the Potency entry is “inactive”.

Take `CCN(Cc1ccccc1)C(=O)C1CCC(CNS(=O)(=O)c2ccc3c(c2)CCCC(=O)N3)CC1` (stereo not drawn): the Potency result was “inactive”.

In the case of `CCN(Cc1ccccc1)S(=O)(=O)c1ccc(N2CCCCS2(=O)=O)cc1`, the Potency entry was “inactive”.

`O=C(Nc1ccc(Br)cc1)c1ccc(Br)c(S(=O)(=O)N2CCCCC2)c1`: the Potency result was “inactive”.

In the case of `Cc1noc2ncnc(NCc3cccc(Cl)c3)c12`, the Potency entry is “inactive”.

Turning to `CCOC(=O)c1cc(-c2ccccc2)n(CCC(=O)Nc2ccc(OC)c(Cl)c2)c1C`, the Potency entry is “inactive”.

On to `CCc1ccc(CNC(=O)c2sc3ncccc3c2-n2c(C)ccc2C)cc1`, for which the Potency entry is “inactive”.

`O=C(CN(c1cccc(C(F)(F)F)c1)S(=O)(=O)c1ccccc1)Nc1cccc(Cl)c1`: the Potency entry was “inactive”.

Consider `CCCS(=O)(=O)NCCc1sc2nc(-c3ccc(Cl)cc3)nn2c1C`, for which the Potency result is “inactive”.

Regarding `Cc1ccc(NC(=O)Cn2cc(S(=O)(=O)Cc3ccccc3)c3ccccc32)cc1C`, the Potency result is “inactive”.

For the compound `CCOC(=O)c1ccc(CN(Cc2ccc(C)cc2)S(=O)(=O)c2ccc(NC(C)=O)cc2)cc1`, the Potency entry is “inactive”.

Regarding `COc1ccc(C(=O)Nc2ccc(S(=O)(=O)N(Cc3ccccc3)c3ccccc3)cc2)cc1`, the Potency entry is “inactive”.

On to `Cc1cccc(N2CCN(S(=O)(=O)c3ccc4c(c3)C(C(C)C)C(=O)N4)CC2)c1C` (stereo not drawn), for which the Potency result was “inactive”.

Regarding `CCc1ccc(NC(=O)c2cc(S(=O)(=O)N3CCCCCC3)ccc2F)cc1`, the Potency result is “inactive”.

For `Cc1ccc(CNS(=O)(=O)c2ccc(N3CCCCS3(=O)=O)cc2)cc1`, the Potency entry is “inactive”.

Consider `Fc1ccc(-c2csc(=Nc3cccc(C(F)(F)F)c3)n2Cc2ccc3c(c2)OCO3)cc1`, for which the Potency result was “inactive”.

Take `CCOc1ccccc1NC(=O)c1ccc(F)c(S(=O)(=O)N2CCN(c3ccc(F)cc3)CC2)c1`: the Potency entry is “inactive”.

In the case of `Cc1ccc(NC(=O)C2CCCN2S(=O)(=O)c2cccc3nsnc23)cc1Cl` (stereo not drawn), the Potency result was “inactive”.

`CC(CNC(=O)c1ccc(CSc2nc3ccncc3n2Cc2ccc(F)cc2)cc1)c1ccccc1` (stereo not drawn): the Potency result was “inactive”.

`O=C(Nc1ccc(S(=O)(=O)N(Cc2ccccc2)c2ccccc2)cc1)c1ccc(F)cc1`: the Potency result is “inactive”.

With `O=C(CSc1nc(-c2ccc(F)cc2)[nH]c1-c1ccccc1)Nc1ccccc1`, the Potency entry is “inactive”.

On to `O=C(NCCC1=CCCCC1)c1ccc2c(c1)N(Cc1cccc(Cl)c1)C(=O)c1ccccc1S2(=O)=O`, for which the Potency entry is “inactive”.

Consider `CCOC(=O)C1CCCN(C(=O)Cn2c(=O)cc(C)c3c(C)nn(C)c32)C1` (stereo not drawn), for which the Potency entry is “inactive”.

With `O=C(NCCn1cc(SCc2ccccc2)c2ccccc21)c1cccs1`, the Potency entry was “inactive”.

With `Cc1cccc(N2CCN(C(=O)c3ccc(NC(=O)c4nsc5ccccc45)cc3)CC2C)c1` (stereo not drawn), the Potency was 338 nM (active).

As to `Cc1cccc(N2CCN(S(=O)(=O)c3ccc4c(c3)CCCN4C(=O)C3CCC3)CC2)c1C`, the Potency result was “inactive”.

For the compound `O=C(O)c1ccc2c(c1)N(Cc1ccc(F)cc1)C(=O)c1ccccc1S2=O` (stereo not drawn), the Potency result was “inactive”.

`CCCc1cc(N2CCN(c3ccccc3)CC2)n2cnnc2n1`: the Potency entry was “inactive”.

Regarding `CCCc1ccc(C2Sc3ccccc3NC3=C2C(=O)c2ccccc23)cc1` (stereo not drawn), the Potency entry was “inactive”.

Regarding `CCOc1ccc(CCNC(=O)c2cc3c(-c4cccc(OC)c4)nn(C)c3s2)cc1OCC`, the Potency entry is “inactive”.

As to `CCc1nc2ccc(C(=O)NCCc3ccc(OC)cc3OC)cc2nc1CC`, the Potency entry was “inactive”.

As for `CC(C)c1ccc(NC(=O)C2CCN(c3nc(-c4ccc(C(C)C)cc4)no3)CC2)cc1`, the Potency entry is “inactive”.

Regarding `COC(=O)c1c(C)oc2ccc(N(C(=O)c3ccncc3)S(=O)(=O)c3ccc(Br)cc3)cc12`, the Potency entry is “inactive”.

As for `COc1ccc(NC(=O)CSc2oc(-c3cccs3)nc2S(=O)(=O)c2ccccc2)c(OC)c1`, the Potency result was “inactive”.

For the compound `COc1ccc(-c2nc(CSCC(=O)NCCc3ccc(OC)c(OC)c3)c(C)o2)cc1`, the Potency result is “inactive”.

On to `CCOc1ccc(C2=C(C(=O)CC)Sc3nncn3N2C(=O)CC)cc1`, for which the Potency result is “inactive”.

Take `CCc1ccc(NC(=O)c2ccc(F)c(S(=O)(=O)NCCc3ccc(OC)c(OC)c3)c2)cc1`: the Potency entry was “inactive”.

Consider `CCOc1ccc(NS(=O)(=O)c2ccc(-c3cc(C)no3)s2)cc1`, for which the Potency result is “inactive”.

With `CCOC(=O)c1ccc(N2C(=O)c3[nH]nc(-c4ccc(OCC)cc4)c3C2c2cccs2)cc1` (stereo not drawn), the Potency result was “inactive”.

Consider `COc1ccccc1CCNC(=O)C(=O)NCC(c1cccs1)S(=O)(=O)c1ccccc1` (stereo not drawn), for which the Potency result is “inactive”.

For `CCc1nnc2n1N(C(C)=O)C(c1ccc(C(C)(C)C)cc1)=C(C(C)=O)S2`, the Potency entry is “inactive”.

For `CC(C)(C)c1ccc(C(=O)Nc2ccc3c(c2)CCCN3C(=O)c2cccs2)cc1`, the Potency entry was “inactive”.

With `CCCCN(C)CCCNC(=O)Cn1ncc2c3ccccc3n(Cc3ccccc3F)c2c1=O`, the Potency result is “inactive”.

For the compound `COC(=O)c1ccccc1NC(=O)Cn1nc(C(F)(F)F)c2c1CCCC2`, the Potency entry is “inactive”.

Turning to `Cc1ccc(CCNC(=O)C(C)n2nc(C)c3c(C)n(-c4ccc(C)cc4)nc3c2=O)cc1` (stereo not drawn), the Potency result was “inactive”.

In the case of `COc1cc(OC)c(C2C=C(c3ccc(C)cc3)Nc3c(C(=O)Nc4ccccc4)cnn32)cc1OC` (stereo not drawn), the Potency entry is “inactive”.

As to `CCc1ccc(NC(=O)Nc2cn(C)c(=O)c3ccccc23)cc1`, the Potency entry was “inactive”.

Consider `COc1ccc2[nH]cc(CCNC(=O)c3cnn(-c4ccc(C)cc4)c3C3CCN(C(=O)OC(C)(C)C)CC3)c2c1`, for which the Potency entry is “inactive”.

Regarding `Cc1ccc(Cl)cc1-n1ncc2c(Nc3cccc(C)c3C)ncnc21`, the Potency result was “inactive”.

With `COc1ccc(NC(=O)Cc2csc(COc3cccc(C)c3)n2)cc1OC`, the Potency result is “inactive”.

As for `O=C(NCCCN1CCN(c2ccccc2)CC1)c1ccc2nc(CCc3ccccc3)oc2c1`, the Potency entry was “inactive”.

On to `CCN(Cc1ccccc1)C(=O)c1cc(-c2ccccc2)n[nH]1`, for which the Potency was 953 nM (active).
